The results in this text go back to ChEMBL document CHEMBL1961873, “Compounds: GSK PKIS; Assays: Nanosyn kinase panel” (2012).

Experiment [1] concerns the target Serine/threonine-protein kinase MRCK alpha (Homo sapiens) (UniProt Q5VT25). The settings on record: at 0.1 µM.
For experiment [2] the target is unchanged. The note with it: at 1 µM.
In experiment [3] the target is Serine/threonine-protein kinase MRCK beta (Homo sapiens) (UniProt Q9Y5S2). The settings on record: at 0.1 µM.
Experiment [4] has the same target. The note with it: at 1 µM.
For experiment [5], the target named is Ribosomal protein S6 kinase alpha-5 (Homo sapiens) (UniProt O75582). The note with it: at 0.1 µM.
Chain of Ribosomal protein S6 kinase alpha-5 (Homo sapiens) (O75582 whole entry, looked up): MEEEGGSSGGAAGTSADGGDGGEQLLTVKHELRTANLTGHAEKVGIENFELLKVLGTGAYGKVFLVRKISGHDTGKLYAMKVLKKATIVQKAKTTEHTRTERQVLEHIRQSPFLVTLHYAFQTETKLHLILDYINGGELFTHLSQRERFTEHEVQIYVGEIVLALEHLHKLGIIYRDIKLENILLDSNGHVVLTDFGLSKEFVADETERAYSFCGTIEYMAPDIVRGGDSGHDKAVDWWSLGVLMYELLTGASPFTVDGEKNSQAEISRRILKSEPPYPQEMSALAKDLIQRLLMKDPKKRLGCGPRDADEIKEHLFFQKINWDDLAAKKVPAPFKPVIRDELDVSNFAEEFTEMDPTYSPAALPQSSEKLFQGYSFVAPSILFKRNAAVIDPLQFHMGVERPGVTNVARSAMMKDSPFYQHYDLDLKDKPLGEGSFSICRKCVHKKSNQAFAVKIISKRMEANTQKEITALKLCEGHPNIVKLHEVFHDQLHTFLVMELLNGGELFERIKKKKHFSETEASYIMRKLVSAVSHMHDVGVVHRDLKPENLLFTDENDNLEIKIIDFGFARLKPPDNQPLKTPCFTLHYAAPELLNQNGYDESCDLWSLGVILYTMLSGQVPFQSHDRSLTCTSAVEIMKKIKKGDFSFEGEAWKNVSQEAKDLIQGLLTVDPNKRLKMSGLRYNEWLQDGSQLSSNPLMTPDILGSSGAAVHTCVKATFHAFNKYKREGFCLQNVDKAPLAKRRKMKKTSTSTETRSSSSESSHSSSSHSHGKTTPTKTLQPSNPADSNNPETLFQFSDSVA
Experiment [6] shares this target. The note with it: at 1 µM.
Experiment [7] addresses Ribosomal protein S6 kinase alpha-4 (Homo sapiens) (UniProt O75676). The note with it: at 0.1 µM.
The target is the same in experiment [8]. The note with it: at 1 µM.
Experiment [9] concerns the target Ribosomal protein S6 kinase beta-1 (Homo sapiens) (UniProt P23443). The note with it: at 0.1 µM.
For experiment [10] the target is unchanged. The note with it: at 1 µM.
In experiment [11] the target is T1, 3-phosphoinositide-dependent protein kinase 1 (Homo sapiens) (UniProt O15530).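 Note: values are mean inhibition of PDK1.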
T1 sequence (whole entry): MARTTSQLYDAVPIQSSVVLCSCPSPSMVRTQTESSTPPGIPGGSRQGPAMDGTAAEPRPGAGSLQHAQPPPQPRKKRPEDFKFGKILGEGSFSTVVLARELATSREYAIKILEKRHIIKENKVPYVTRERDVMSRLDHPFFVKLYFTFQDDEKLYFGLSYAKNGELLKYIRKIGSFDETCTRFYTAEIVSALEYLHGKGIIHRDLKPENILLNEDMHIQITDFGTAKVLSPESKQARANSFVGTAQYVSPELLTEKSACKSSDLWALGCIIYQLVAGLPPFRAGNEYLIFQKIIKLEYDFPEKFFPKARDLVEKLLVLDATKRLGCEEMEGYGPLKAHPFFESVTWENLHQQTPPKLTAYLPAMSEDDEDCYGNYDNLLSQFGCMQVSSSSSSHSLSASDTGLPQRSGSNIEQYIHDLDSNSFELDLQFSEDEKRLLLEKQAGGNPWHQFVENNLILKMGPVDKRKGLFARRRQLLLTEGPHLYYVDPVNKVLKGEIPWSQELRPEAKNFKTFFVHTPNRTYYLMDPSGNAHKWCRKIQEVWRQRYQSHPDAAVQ
The settings on record: at 0.1 µM.

In experiment [12] the target is cAMP-dependent protein kinase catalytic subunit alpha (Homo sapiens) (UniProt P17612). The note with it: at 0.1 µM.
The target is the same in experiment [13]. The settings on record: at 1 µM.
In experiment [14] the target is Protein kinase C alpha type (Homo sapiens) (UniProt P17252). The settings on record: at 0.1 µM.
The target is the same in experiment [15]. The note with it: at 1 µM.
In experiment [16] the target is Protein kinase C beta type (Homo sapiens) (UniProt P05771). The settings on record: at 0.1 µM.
The target is the same in experiment [17]. The note with it: at 1 µM.
For experiment [18], the target named is Protein kinase C eta type (Homo sapiens) (UniProt P24723). The note with it: at 0.1 µM.
Chain of Protein kinase C eta type (Homo sapiens) (P24723 whole entry): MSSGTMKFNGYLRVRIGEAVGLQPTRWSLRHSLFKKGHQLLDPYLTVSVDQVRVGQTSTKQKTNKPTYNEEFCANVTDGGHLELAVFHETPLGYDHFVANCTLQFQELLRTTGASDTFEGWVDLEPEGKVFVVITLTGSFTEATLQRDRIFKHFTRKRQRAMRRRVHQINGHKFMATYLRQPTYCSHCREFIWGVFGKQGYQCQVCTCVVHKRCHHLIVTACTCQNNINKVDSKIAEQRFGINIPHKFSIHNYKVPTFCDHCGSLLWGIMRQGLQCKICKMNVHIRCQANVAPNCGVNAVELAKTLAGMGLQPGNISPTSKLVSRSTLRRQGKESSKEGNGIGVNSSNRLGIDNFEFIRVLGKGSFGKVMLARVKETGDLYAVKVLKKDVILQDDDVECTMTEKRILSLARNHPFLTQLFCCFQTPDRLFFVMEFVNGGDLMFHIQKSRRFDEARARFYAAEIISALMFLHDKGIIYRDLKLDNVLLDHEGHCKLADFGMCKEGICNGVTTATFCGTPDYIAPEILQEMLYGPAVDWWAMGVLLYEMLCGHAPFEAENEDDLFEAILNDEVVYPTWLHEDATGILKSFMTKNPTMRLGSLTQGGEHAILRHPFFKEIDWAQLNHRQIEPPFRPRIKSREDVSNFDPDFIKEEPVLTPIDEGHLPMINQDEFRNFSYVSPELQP
The target is the same in experiment [19]. The settings on record: at 1 µM.
For experiment [20], the target named is Protein kinase C gamma type (Homo sapiens) (UniProt P05129). The note with it: at 0.1 µM.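 Note: values are mean percent inhibition of PKC gamma.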

Chain of Ribosomal protein S6 kinase alpha-4 (Homo sapiens) (O75676 whole entry, looked up): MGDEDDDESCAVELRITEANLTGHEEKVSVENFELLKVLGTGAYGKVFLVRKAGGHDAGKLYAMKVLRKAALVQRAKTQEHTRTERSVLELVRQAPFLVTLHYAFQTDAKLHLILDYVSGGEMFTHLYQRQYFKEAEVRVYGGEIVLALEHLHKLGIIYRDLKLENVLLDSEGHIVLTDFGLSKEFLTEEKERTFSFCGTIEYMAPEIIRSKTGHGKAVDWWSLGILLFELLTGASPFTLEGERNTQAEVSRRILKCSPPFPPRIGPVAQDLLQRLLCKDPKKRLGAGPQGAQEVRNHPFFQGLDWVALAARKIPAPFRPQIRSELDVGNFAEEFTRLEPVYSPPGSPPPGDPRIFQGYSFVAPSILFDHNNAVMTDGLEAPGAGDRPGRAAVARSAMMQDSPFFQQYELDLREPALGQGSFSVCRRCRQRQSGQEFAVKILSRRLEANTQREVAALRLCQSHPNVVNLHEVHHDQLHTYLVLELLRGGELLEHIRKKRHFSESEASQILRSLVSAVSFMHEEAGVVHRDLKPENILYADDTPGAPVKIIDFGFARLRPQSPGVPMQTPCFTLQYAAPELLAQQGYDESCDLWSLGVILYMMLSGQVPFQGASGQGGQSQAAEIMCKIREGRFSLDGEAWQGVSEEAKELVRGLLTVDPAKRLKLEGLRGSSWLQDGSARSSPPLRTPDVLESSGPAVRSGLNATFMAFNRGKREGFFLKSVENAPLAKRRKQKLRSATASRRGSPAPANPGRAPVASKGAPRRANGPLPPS
Chain of Serine/threonine-protein kinase MRCK alpha (Homo sapiens) (Q5VT25 whole entry): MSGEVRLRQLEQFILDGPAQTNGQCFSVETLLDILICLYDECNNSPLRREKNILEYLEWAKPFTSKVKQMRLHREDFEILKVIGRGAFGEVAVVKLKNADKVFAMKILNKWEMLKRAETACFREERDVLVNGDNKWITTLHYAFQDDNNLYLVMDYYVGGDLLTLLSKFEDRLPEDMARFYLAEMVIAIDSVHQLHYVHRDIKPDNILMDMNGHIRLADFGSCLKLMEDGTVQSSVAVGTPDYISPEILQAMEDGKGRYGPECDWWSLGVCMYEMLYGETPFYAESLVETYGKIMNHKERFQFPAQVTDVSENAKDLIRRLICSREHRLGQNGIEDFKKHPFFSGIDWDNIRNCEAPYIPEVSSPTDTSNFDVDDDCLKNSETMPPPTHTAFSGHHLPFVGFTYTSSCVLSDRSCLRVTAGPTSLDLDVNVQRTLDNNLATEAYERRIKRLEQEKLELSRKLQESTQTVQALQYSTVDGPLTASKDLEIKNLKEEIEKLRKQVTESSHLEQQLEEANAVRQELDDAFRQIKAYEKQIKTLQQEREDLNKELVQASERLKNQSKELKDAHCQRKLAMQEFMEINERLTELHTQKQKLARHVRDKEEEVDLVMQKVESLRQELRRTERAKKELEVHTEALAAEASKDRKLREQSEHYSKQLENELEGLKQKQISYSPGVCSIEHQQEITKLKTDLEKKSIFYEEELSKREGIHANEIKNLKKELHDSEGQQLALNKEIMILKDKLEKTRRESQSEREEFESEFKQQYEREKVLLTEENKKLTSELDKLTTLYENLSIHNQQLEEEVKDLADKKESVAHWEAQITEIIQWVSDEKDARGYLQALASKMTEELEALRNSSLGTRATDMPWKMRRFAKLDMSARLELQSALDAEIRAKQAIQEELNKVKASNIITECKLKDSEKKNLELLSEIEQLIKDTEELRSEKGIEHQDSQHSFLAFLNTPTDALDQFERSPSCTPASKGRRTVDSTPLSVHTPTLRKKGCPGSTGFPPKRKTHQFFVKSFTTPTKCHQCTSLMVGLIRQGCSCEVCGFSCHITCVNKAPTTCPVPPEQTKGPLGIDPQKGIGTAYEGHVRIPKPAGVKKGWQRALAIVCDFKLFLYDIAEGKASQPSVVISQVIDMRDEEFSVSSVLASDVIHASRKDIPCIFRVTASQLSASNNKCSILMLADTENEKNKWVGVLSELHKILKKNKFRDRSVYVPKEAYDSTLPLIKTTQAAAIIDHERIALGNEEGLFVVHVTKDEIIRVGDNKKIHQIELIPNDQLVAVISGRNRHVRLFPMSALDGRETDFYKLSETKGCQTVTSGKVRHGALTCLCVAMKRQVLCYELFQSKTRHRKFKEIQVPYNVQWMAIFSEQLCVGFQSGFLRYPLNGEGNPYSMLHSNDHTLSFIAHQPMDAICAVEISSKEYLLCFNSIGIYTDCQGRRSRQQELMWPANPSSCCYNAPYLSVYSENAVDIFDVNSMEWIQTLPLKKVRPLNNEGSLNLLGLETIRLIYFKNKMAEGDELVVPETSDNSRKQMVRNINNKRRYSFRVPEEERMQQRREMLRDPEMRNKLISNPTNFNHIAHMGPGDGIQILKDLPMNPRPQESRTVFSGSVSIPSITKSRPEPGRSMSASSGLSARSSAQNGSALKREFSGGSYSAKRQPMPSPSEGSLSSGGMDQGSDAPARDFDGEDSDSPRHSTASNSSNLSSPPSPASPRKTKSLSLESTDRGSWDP

One may read the inhibition as the change of the read-out against control, counted positive when it falls. For `CCS(=O)(=O)c1ccc(OC)c(Nc2nccc(N(C)c3ccc4c(C)n[nH]c4c3)n2)c1`, the inhibition in [1] is -4.24%; in [2], -2.48%; in experiment [3], 0.97%; in experiment [4], 0.83%; in [5] it was 4.1%; in experiment [6] it was 1.28%. In addition, the inhibition in [7] was 2.02%; in [8], 0.35%; in experiment [9] it was 0.02%; in [10], 1.3%; in [11] it was -0.7%; in [12], 2.41%. Further, the inhibition is 0.84% in experiment [13]; 0.55% in [14]; 1.48% in experiment [15]; 0.4% in experiment [16]; -2.93% in [17]; 3.8% in experiment [18]. Besides, the inhibition in experiment [19] worked out at 6.38%; in experiment [20] it was 0.63%.
With `C[C@@H](Oc1cc(-n2cnc3ccc(OC[C@@H](O)CO)cc32)sc1C(N)=O)c1ccccc1Cl`, the inhibition was -0.35% in experiment [1]; 4.31% in [2]; 1.02% in experiment [3]; 3.59% in [4]; -1.23% in [5]; -0.54% in experiment [6]. Also, the inhibition is 0.35% in experiment [7]; 1.7% in experiment [8]; 0.75% in [9]; 1.5% in [10]; 0.22% in experiment [11]; -0.26% in experiment [12]. Moreover, the inhibition is -0.61% in [13]; -0.25% in experiment [14]; 3.02% in experiment [15]; -0.38% in experiment [16]; 1.7% in experiment [17]; 0.53% in [18]. Besides, the inhibition was 0.23% in experiment [19] and -1.57% in experiment [20].
Turning to `CC(C)c1ccc2c(c1)NC(=O)/C2=N/Nc1ccc(S(N)(=O)=O)cc1`, the inhibition is 2.04% in experiment [1]; -2.97% in experiment [2]; -0.17% in [3]; -1.37% in experiment [4]; -0.47% in experiment [5]; -2.62% in experiment [6]. For the same compound, the inhibition was 0.04% in experiment [7]; -1.31% in [8]; -0.81% in experiment [9]; -1.36% in experiment [10]; 0.82% in experiment [11]; 1.46% in experiment [12]. For the same compound, the inhibition was 0.47% in [13]; -0.57% in experiment [14]; 0.11% in experiment [15]; -0.04% in [16]; -5.38% in experiment [17]; 2.07% in experiment [18]. In addition, the inhibition in [19] is -1.13%; in experiment [20], -0.1%.
With `NS(=O)(=O)c1ccc(N/N=C2\C(=O)Nc3ccc(Cl)cc32)cc1`, the inhibition in [1] is -0.18%; in experiment [2], 2.52%; in experiment [3] it was 0.03%; in [4], 0.67%; in experiment [5], -2.92%; in experiment [6], -0.64%. Besides, the inhibition in [7] came out at 2.66%; in [8], 5.77%; in experiment [9], 1.75%; in experiment [10], 2.32%; in experiment [11] it was 2.36%; in [12], 3.49%. Further, the inhibition in experiment [13] came to 4.12%; in [14], 0.69%; in experiment [15] it was 1.45%; in experiment [16] it was 1.35%; in experiment [17] it was 2.75%; in experiment [18], 4.13%. Also, the inhibition was 4.71% in [19] and -1.84% in experiment [20].
Regarding `c1ccc(Nc2ncc(-c3ccccc3)o2)cc1`, the inhibition is 1.05% in [1]; 2.6% in experiment [2]; -0.11% in [3]; 0.28% in experiment [4]; 3.68% in experiment [5]; 3.58% in [6]. The inhibition in experiment [7] was determined as 2.52%; in [8], 3.34%; in [9], 3.16%; in experiment [10], 5%; in experiment [11] it was 4.59%; in [12], 2.19%. The inhibition in experiment [13] is 3.41%; in experiment [14], 1.37%; in [15] it was 2.47%; in experiment [16] it was -0.26%; in experiment [17] it was -0.49%; in experiment [18], 2.48%. Also, the inhibition in [19] is 5.31%; in experiment [20] it was 2.57%.
Consider `COc1cccc(-n2nc(C)c3c(N/N=C(\C)c4ccncc4)ncnc32)c1`, for which the inhibition was 1.87% in [1]; -2.42% in experiment [2]; 0.02% in experiment [3]; -0.47% in experiment [4]; 0.18% in [5]; -0.52% in experiment [6]. In addition, the inhibition in experiment [7] was 0.44%; in [8], 0.3%; in experiment [9], 0.29%; in [10] it was -0.38%; in [11], 2.62%; in experiment [12] it was 0.69%. Moreover, the inhibition is -0.34% in experiment [13]; -0.84% in experiment [14]; -1.11% in experiment [15]; 0.03% in experiment [16]; -2.45% in [17]; -0.66% in experiment [18]. Besides, the inhibition in [19] is -5.32%; in experiment [20], 1.51%.
Turning to `NS(=O)(=O)c1ccc(-c2cc3ccncc3cc2OCc2ccccc2)cc1`, the inhibition in experiment [1] was -0.66%; in [2], -1.1%; in experiment [3], -1.66%; in experiment [4], -2.27%; in [5], 1.89%; in [6] it was 0.96%. The inhibition turned out to be 1.86% in experiment [7]; 2.64% in experiment [8]; 1.3% in [9]; 2.04% in experiment [10]; 3.11% in experiment [11]; 1.4% in [12]. In addition, the inhibition came out at 0.52% in [13]; 0.12% in [14]; 1.77% in experiment [15]; 0.43% in experiment [16]; 3.25% in experiment [17]; 4.33% in experiment [18]. For the same compound, the inhibition amounted to 3.62% in experiment [19] and 1.21% in experiment [20].
